# The list is not random: actives were taken first. Their share in the collection is about 19%.
# DT40 TDP1 CPT: DT40-hTDP1 cell growth loss with CPT | AID 686979 | chicken DT40 Tdp1-/-;hTDP1 cells + 20 nM CPT, ATP luminescence, 48 h | actives 12% (n = 420,000) | Potency, µM (series often up to 46.2 µM), for inactives: at the top dose activity change, negative = growth inhibition, hits mostly inhibitors; also: potency is read from the fitted curve at half-maximal effect; nearly all actives have a fitted effect of over 55% in size
#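 Chicken DT40 Tdp1-/- cells stably complemented with human TDP1 were seeded at 400 cells/well in medium containing 20 nM camptothecin, exposed to pin-transferred compounds, and grown at 37 °C for at least 48 hr. Viability was read as ATP luminescence.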
# HT1080NT lethal: kills 2HG-producing HT-1080-NT fibrosarcoma cells; AID 686970; actives 1.6% (n = 360,000); Potency, µM (doses to about 46.1 µM), for the others: top-dose activity, negative = less viability, actives largely listed as cytotoxic; HT-1080-NT fibrosarcoma viability, CellTiter-Glo ATP luminescence, 48 h;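 also: NT is the 2HG producing partner of a matched IDH1 knockdown line; potency is read from the fitted curve at half-maximal effect; 0% = DMSO-treated cells and -100% = media-only wells without cells; nearly all actives have a fitted effect of over 55% in size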
#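 750 cells/well, RPMI + 5% FBS; 2 h settle, compound pin-transfer, 48 h at 37 degrees C. CellTiter-Glo 10 min RT, luminescence. Normalized to DMSO and media-only wells.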
# IL1B secr inh: blocks inflammasome-driven IL-1 beta release | THP-1 LPS/ATP IL-1B secretion, AlphaLISA, 16 h; stronger effect = lower value | activity change, % at 57.5 µM | actives 4.7% (n = 360,000) | AID 743279; in the data active = activity change below about -50%; inconclusive = mostly about -30% to -49%
#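 Secreted IL-1B measured by AlphaLISA bead assay after 16 h compound exposure of THP-1 cells; compounds (final up to 57.5 uM) added 1 h before LPS (250 ng/mL) and ATP (1.25 mM) stimulation; lower signal means less secretion.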
# DT40 TDP1 no CPT: qHTS for Inhibitors of human tyrosyl-DNA phosphodiesterase 1 (TDP1): qHTS in cells in absence of CPT | DT40 Tdp1-/- hTDP1 cells, no CPT, ATP luminescence, 48 h | AID 686978, 2013 | actives 15% (n = 420,000) | Potency, µM (series often up to 46.2 µM), without a hit: top-dose activity change, negative = growth inhibition, actives largely listed as inhibitors; also: potency is read from the fitted curve at half-maximal effect; nearly all actives have a fitted effect of over 55% in size
#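 Chicken DT40 Tdp1-/- cells complemented with human TDP1, screened without camptothecin (DMSO vehicle only), 400 cells/well. Compounds pin-transferred, cells incubated at 37 °C for at least 48 hr. Growth read as ATP-dependent luminescence (CellTiter-Glo, 30 min at RT).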
# HT1080 IDH1KD tx: kills HT-1080 cells with IDH1 knockdown; HT-1080 IDH1 knockdown viability, ATP luminescence, 48 h; Potency, µM (titrated, usually from 46.1 µM), for the others: top-dose activity, negative = toxicity, hits mostly cytotoxic; actives 2% (n = 360,000);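 also: potency is read from the fitted curve at half-maximal effect; 0% = DMSO wells and -100% = cell-free medium wells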
#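 % activity derives from luminescence (CellTiter-Glo), normalised to DMSO and no-cell wells. HT-1080-IDH1KD cells, 750/well, had 48 h compound exposure at 37 °C.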
# Active calls of the source: *; i = inactive; ? = inconclusive; . = no result given; [ ] = remark or other dose. Unless noted, calls follow the shape of the dose curve; as a rule, active = well fitted curve in the direction sought with a large enough effect; inconclusive = small, poorly fitted or top-dose-only effect, or another doubt; inactive = no such curve, though single readings can be large; an effect the other way counts as inactive or inconclusive. Unless noted, % is scaled to controls: 0 for no effect and ±100 for the full control effect.
SMILES,DT40 TDP1 CPT,HT1080NT lethal,IL1B secr inh,DT40 TDP1 no CPT,HT1080 IDH1KD tx
COc1ccccc1CN(Cc1ccco1)S(=O)(=O)c1ccc(-n2cnnn2)c(OC)c1,?,-6%,-23,?,6%[9.24 µM]
CCc1nc(SCC(=O)O)c(C#N)cc1C,4%,13%,14,3%,11%
Cc1ccc(NC(=O)CCC(=O)N2CCOc3ccccc32)c(Cl)c1,?,-1%,-3,?,6%
O=C(Nc1ncc(S(=O)(=O)c2ccc([N+](=O)[O-])cc2)s1)c1cccc2ccccc12,15µM*,?,29,21µM*,?
CNc1ncnc2ccc(-c3ccccc3C#N)cc12,?,.,.,-4%,.
CCOC(=O)c1c(NC(=O)c2ccc(S(=O)(=O)N3CCOCC3)cc2)sc2c1CCN(C(C)C)C2,?,-12%,?,8.2µM*,?
COc1ccc(CCN2C(=O)N(c3ccc(F)cc3)C(=O)C2CC(=O)Nc2ccc(F)c(F)c2)cc1 (centres undefined),12µM*,.,.,21µM*,.
Fc1cc2ncn(Cc3ccccc3)c2cc1F,5%,-1%,15,-9%,2%
CNc1ncnc2sc(-c3ccccc3)cc12,16µM*,-22%,-77*,?,-17%
Cc1cccc2sc(NNC(=O)c3ccc(S(=O)(=O)N4CC(C)CC(C)C4)cc3)nc12 (centres undefined),13µM*,?,122,7.3µM*,16µM*
CC(C)c1ccc(OCC(=O)Nc2c3c(nn2C(C)(C)C)CS(=O)(=O)C3)cc1,12µM*,-3%,-12,?,0%
C=CCn1c(SCC(=O)Nc2cc(C)on2)nc2c([nH]c3ccccc32)c1=O,?,-12%,i,-19%,?
COc1ccc(NC(=O)Nc2cccs2)cc1OC,-20%,2%,-8,-17%,10%
COC(=O)c1ccc(N2CCN(C)CC2)c(NC(=O)c2sc3ccccc3c2Cl)c1,23µM*,-16%,-14,16µM*,-3%
CC(SC(C)C(=O)NN=Cc1cccc(F)c1)C(=O)NN=Cc1cccc(F)c1 (centres undefined),?,8%,16,?,1%
Cc1ccc(NC(=O)C(Cc2ccccc2)NS(=O)(=O)c2cccc3nsnc23)c(C)c1 (centres undefined),-14%,.,.,?,.
Cc1cccc(Nc2nnc(SCC(=O)NCC3CCCO3)s2)c1C (centres undefined),?,3%,0,-19%,-3%
C=CCNc1nc(Nc2ccc([N+](=O)[O-])cc2)nc(OC)n1,-3%,-7%,-19,?,-3%
CCOc1ccc2[nH]c(=O)c(CN(CCc3ccccc3)C(=O)N3CCCC3)cc2c1,13µM*,-3%,-2,?,-5%
COc1ccc(C2NC(=S)N(c3ccccc3)C(C)=C2C(=O)Nc2ccccc2)cc1 (centres undefined),-14%,-4%,-5,-15%,-12%
CCN(CC)C1CC(=O)N(c2cccc(Cl)c2)C1=O (centres undefined),?,18%,-8,23µM*,?
COc1cccc(NC(=O)CSc2nc3ccccc3c3nc4ccccc4n23)c1,12µM*,?,-1,16µM*,?
Cc1ccccc1C(=O)Nc1nnc(CC(=O)N/N=C/c2ccncc2)s1,4%,12%,.,0%,22%
O=C(/C=C/c1cccs1)c1ccc(Br)cc1,?,-6%,?,?,-14%
COC(=O)C1(C(=O)OC)C/C=C\CCN(S(=O)(=O)c2ccccc2[N+](=O)[O-])CC1,?,-7%,32,?,1%
COc1ccccc1-c1cc(NCc2ccccc2)ncn1,6.5µM*,.,.,5.8µM*,.
O=C(Nc1cccc(F)c1)N1CCC2(CC1)CCN(C(=O)c1cc(C(F)(F)F)cc(C(F)(F)F)c1)CC2,-11%,.,.,?,.
CC1CN(c2ncnc3c2oc2ccccc23)CC(C)O1 (centres undefined),?,-1%,-2,21µM*,-14%
